Laboratory results: article PMC11062922 (Nature Chemical Biology, 2023)
Like-named read-outs stand apart in the source and are kept apart here.

Columns and labels:
Set-up in all cases: species or system human, MV4-11 + K-562 + COLO205 + SK-N-BE2 + OVCAR-8
AXL = settings: read-out: apparent Kd, compound concentrations: 100 nM and 1000 nM (sheet 'Samples'), n = 1
CDC42BPA = settings: read-out: apparent Kd; compound concentrations: 100 nM and 1000 nM (sheet 'Samples'), CATDS: 3.9597453798327397E-3; n = 1
CDC42BPG = settings: read-out: apparent Kd; compound concentrations: 100 nM and 1000 nM (sheet 'Samples'), CATDS: 5.4078712502347798E-3; n = 1
CDK2 = settings: read-out: apparent Kd; compound concentrations: 100 nM and 1000 nM (sheet 'Samples'), CATDS: 5.1697348126272004E-3; n = 1
CDK9 = settings: read-out: apparent Kd; compound concentrations: 100 nM and 1000 nM (sheet 'Samples'), CATDS: 4.5836362442514197E-3; n = 1
CSK = settings: read-out: apparent Kd, compound concentrations: 100 nM and 1000 nM (sheet 'Samples'), n = 1
EPHA1 = settings: read-out: apparent Kd, compound concentrations: 100 nM and 1000 nM (sheet 'Samples'), n = 1
EPHB3 = settings: read-out: apparent Kd, compound concentrations: 100 nM and 1000 nM (sheet 'Samples'), n = 1
FYN = settings: read-out: apparent Kd; compound concentrations: 100 nM and 1000 nM (sheet 'Samples'), CATDS: 7.0897882723323898E-3; n = 1
IRAK3 = settings: read-out: apparent Kd, compound concentrations: 100 nM and 1000 nM (sheet 'Samples'), n = 1
LYN = settings: read-out: apparent Kd; compound concentrations: 100 nM and 1000 nM (sheet 'Samples'), CATDS: 5.9641678427723097E-3; n = 1
MTOR = settings: read-out: apparent Kd; compound concentrations: 100 nM and 1000 nM (sheet 'Samples'), CATDS: 1.26439105920185E-2; n = 1
PIK3CG = settings: read-out: apparent Kd, compound concentrations: 100 nM and 1000 nM (sheet 'Samples'), n = 1
PRKG1 = settings: read-out: apparent Kd; compound concentrations: 100 nM and 1000 nM (sheet 'Samples'), CATDS: 4.7487342618258797E-3; n = 1
ROCK1 = settings: read-out: apparent Kd; compound concentrations: 100 nM and 1000 nM (sheet 'Samples'), CATDS: 4.4818399275614899E-3; n = 1
ULK1 = settings: read-out: apparent Kd, compound concentrations: 100 nM and 1000 nM (sheet 'Samples'), n = 1
RIPK2 = settings: read-out: apparent Kd, n = 1
TGFBR2 = settings: read-out: apparent Kd; compound concentrations: 100 nM and 1000 nM (sheet 'Samples'), CATDS: 0.33092190258733201; n = 1

Compound: Cn1ncc2c(N)ncnc21 [SKF-18267]
- potency estimated from few doses (AXL; CATDS: 4.1647880989247304E-3): 1210 nM
- potency estimated from few doses (CDC42BPA): 1370 nM
- potency estimated from few doses (CDC42BPG): 700 nM
- potency estimated from few doses (CDK2): 762 nM
- potency estimated from few doses (CDK9): 974 nM
- potency estimated from few doses (CSK; CATDS: 4.6419413759929496E-3): 948 nM
- potency estimated from few doses (EPHA1; CATDS: 6.5055673029188101E-3): 506 nM
- potency estimated from few doses (EPHB3; CATDS: 3.3263666790724102E-3): 2290 nM
- potency estimated from few doses (FYN): 440 nM
- potency estimated from few doses (IRAK3; CATDS: 5.6966714044827602E-3): 636 nM
- potency estimated from few doses (LYN): 586 nM
- potency estimated from few doses (MTOR): 192 nM
- potency estimated from few doses (PIK3CG; CATDS: 9.5970287600273298E-3): 280 nM
- potency estimated from few doses (PRKG1): 904 nM
- potency estimated from few doses (ROCK1): 1020 nM
- potency estimated from few doses (ULK1; CATDS: 3.78452040785661E-3): 1550 nM

Compound: Cl.ON=C1CCc2cc(-c3nc(C4CCNCC4)[nH]c3-c3ccncc3)ccc21 [SB-614067-R]
- potency estimated from few doses (RIPK2; compound concentrations:100 nM and 1000 nM (sheet 'Samples')): 320 nM

Compound: Cc1ccc(Nc2ccnc(Nc3ccc4c(c3)CS(=O)(=O)C4)n2)cc1O.Cl [GW579362A]
- potency estimated from few doses (IRAK3; CATDS: 4.4859937900589397E-2): 446 nM
- potency estimated from few doses (RIPK2; compound concentrations: 100 nM and 1000 nM (sheet 'Samples'), CATDS: 5.8804795040806997E-2): 261 nM
- potency estimated from few doses (TGFBR2): 13.2 nM

Compound: CCOC(=O)N1CCC(n2cnc(-c3ccc(F)cc3)c2-c2ccnc(N)n2)CC1 [SB-219952]
- potency estimated from few doses (AXL; CATDS: 1.0061198930866599E-2): 853 nM
- potency estimated from few doses (CSK; CATDS: 1.06273677269496E-2): 745 nM
- potency estimated from few doses (EPHA1; CATDS: 1.16401500305403E-2): 603 nM
- potency estimated from few doses (EPHB3; CATDS: 9.5797280308489805E-3): 971 nM
- potency estimated from few doses (RIPK2; compound concentrations: 100 nM and 1000 nM (sheet 'Samples'), CATDS: 1.44232329790909E-2): 387 nM
- potency estimated from few doses (ULK1; CATDS: 8.7591953148760202E-3): 1260 nM

Compound: O=C1NC(=O)/C(=C/c2ccc3ncccc3c2)S1 [RO4603632-000]
- potency estimated from few doses (PIK3CG; CATDS: 0.208226533332634): 948 nM
